From PubChem BioAssay (Tox21)
Activity calls are given as the source filed them. Calls come from the whole dose curve; as a rule, active = well fitted curve in the direction sought with a large enough effect in the repeat runs; inconclusive = weak or mixed curves; inactive = flat fitted curve, though single readings scatter.

assay: qHTS assay to test for compound auto fluorescence at 535 nm (green) in HepG2 cells (AID 720675); details: green autofluorescence 485/535 nm, 1 h; series mostly up to 91.3 µM

Row | SMILES | outcome
1 | NC(N)=NC(=O)c1nc(Cl)c(N)nc1N | inactive
2 | NC(=O)c1cnccn1 | inactive
3 | Cc1noc(NS(=O)(=O)c2ccc(N)cc2)c1C | inactive
4 | Nc1ccc(S(=O)(=O)Nc2nccs2)cc1 | inactive
5 | O=c1ccc2ccccc2o1 | inactive
6 | Nc1ccc(O)c(C(=O)O)c1 | inactive
7 | CCOc1ccc(NC(=O)CC(C)O)cc1 (configuration not stated) | inactive
8 | CC(O)CO (configuration not stated) | inactive
9 | O=C(O)CCCCCCCC(=O)O | inactive
10 | O=S(=O)(O)c1ccc2cc(O)ccc2c1 | inactive
11 | CC(O)C(=O)O (configuration not stated) | inactive
12 | Oc1ccc(/C=C/c2cc(O)cc(O)c2)cc1 | inactive
13 | NC(=O)c1ccccc1O | inactive
14 | CC(C)[C@@H]1CC[C@@H](C)C[C@H]1O | inactive
15 | C1N2CN3CN1CN(C2)C3 | inactive
16 | CC(O)CN(CCN(CC(C)O)CC(C)O)CC(C)O (configuration not stated) | inactive
17 | Cc1cn([C@H]2C[C@H](N=[N+]=[N-])[C@@H](CO)O2)c(=O)[nH]c1=O | inactive
18 | CCCN(CCC)S(=O)(=O)c1ccc(C(=O)O)cc1 | inactive

Row | SMILES | outcome
19 | CC(=O)Nc1nnc(S(N)(=O)=O)s1 | inactive
20 | CCCCOC(=O)CC(CC(=O)OCCCC)(OC(C)=O)C(=O)OCCCC | inactive
21 | NNC(=O)c1ccncc1 | inactive
22 | CCCCC(CC)COC(=O)/C=C/c1ccc(OC)cc1 (configuration not stated) | inactive
23 | NC(=O)NC1NC(=O)NC1=O (configuration not stated) | inactive
24 | OC(Cn1cncn1)(Cn1cncn1)c1ccc(F)cc1F | inactive
25 | COc1ccc2[nH]cc(CCNC(C)=O)c2c1 | inactive
26 | CC(C)(Oc1ccc(C2CC2(Cl)Cl)cc1)C(=O)O (configuration not stated) | inactive
27 | Cc1ccc(O)cc1 | inactive
28 | O=C(O)C(=O)O | inactive
29 | O=c1cc[nH]c(=S)[nH]1 | inactive
30 | Cc1cc(=O)n(-c2ccccc2)n1C | inactive
31 | CCCNC(=O)NS(=O)(=O)c1ccc(Cl)cc1 | inactive
32 | Nc1ccn([C@H]2CC[C@@H](CO)O2)c(=O)n1 | inactive
33 | CC(=O)NS(=O)(=O)c1ccc(N)cc1 | inactive
34 | O=C(O)CCC(=O)O | inactive
35 | Nc1ccc(C(=O)O)cc1 | inactive
36 | NC(N)=O | inactive

assay: qHTS assay to test for compound auto fluorescence at 460 nm (blue) in HEK293 cells (AID 720678); details: blue autofluorescence 405/460 nm; series mostly up to 91.3 µM
Procedure, shortened: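 HEK293 cells (2,000/well, medium with 10% dialyzed FBS) attached 4-5 hr, then exposed to compound overnight at 37C, 5% CO2. Blue fluorescence read at 405/460 nm, with triamterene as reference fluorophore.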

Row | SMILES | outcome
37 | NC(N)=NC(=O)c1nc(Cl)c(N)nc1N | inactive
38 | NC(=O)c1cnccn1 | inactive
39 | Cc1noc(NS(=O)(=O)c2ccc(N)cc2)c1C | inactive
40 | Nc1ccc(S(=O)(=O)Nc2nccs2)cc1 | inactive
41 | O=c1ccc2ccccc2o1 | inactive
42 | Nc1ccc(O)c(C(=O)O)c1 | inactive
43 | CCOc1ccc(NC(=O)CC(C)O)cc1 (configuration not stated) | inactive
44 | CC(O)CO (configuration not stated) | inactive
45 | O=C(O)CCCCCCCC(=O)O | inactive
46 | O=S(=O)(O)c1ccc2cc(O)ccc2c1 | inactive
47 | CC(O)C(=O)O (configuration not stated) | inactive
48 | Oc1ccc(/C=C/c2cc(O)cc(O)c2)cc1 | inactive
49 | NC(=O)c1ccccc1O | inactive
50 | CC(C)[C@@H]1CC[C@@H](C)C[C@H]1O | inactive
51 | C1N2CN3CN1CN(C2)C3 | inactive
52 | CC(O)CN(CCN(CC(C)O)CC(C)O)CC(C)O (configuration not stated) | inactive
53 | Cc1cn([C@H]2C[C@H](N=[N+]=[N-])[C@@H](CO)O2)c(=O)[nH]c1=O | inactive
54 | CCCN(CCC)S(=O)(=O)c1ccc(C(=O)O)cc1 | inactive

Row | SMILES | outcome
55 | CC(=O)Nc1nnc(S(N)(=O)=O)s1 | inactive
56 | CCCCOC(=O)CC(CC(=O)OCCCC)(OC(C)=O)C(=O)OCCCC | inactive
57 | NNC(=O)c1ccncc1 | inactive
58 | CCCCC(CC)COC(=O)/C=C/c1ccc(OC)cc1 (configuration not stated) | inactive
59 | NC(=O)NC1NC(=O)NC1=O (configuration not stated) | inactive
60 | OC(Cn1cncn1)(Cn1cncn1)c1ccc(F)cc1F | inactive
61 | COc1ccc2[nH]cc(CCNC(C)=O)c2c1 | inactive
62 | CC(C)(Oc1ccc(C2CC2(Cl)Cl)cc1)C(=O)O (configuration not stated) | inactive
63 | Cc1ccc(O)cc1 | inactive
64 | O=C(O)C(=O)O | inactive
65 | O=c1cc[nH]c(=S)[nH]1 | inactive
66 | Cc1cc(=O)n(-c2ccccc2)n1C | inactive
67 | CCCNC(=O)NS(=O)(=O)c1ccc(Cl)cc1 | inactive
68 | Nc1ccn([C@H]2CC[C@@H](CO)O2)c(=O)n1 | inactive
69 | CC(=O)NS(=O)(=O)c1ccc(N)cc1 | inactive
70 | O=C(O)CCC(=O)O | inactive
71 | Nc1ccc(C(=O)O)cc1 | inactive
72 | NC(N)=O | inactive
